# Assay results as given in PubChem BioAssay.
# “And” between values parts separate entries of the source, which are not always exact repeats. Equal values may be shown once. The source made the active and inactive calls. Unless noted, no rule for the calls is given here.
# How the values were obtained:
# [1] = compounds altering circadian rhythm period length – cell-based, LOPAC library, luminescence reporter (AID 2774); details: circadian reporter cells, at 7 µM, actives lie on both sides;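 also: values are relative to mean of DMSO wells on each plate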
# [2] = test system: Aerobactin synthetase IucA (Klebsiella pneumoniae, hypervirulent); assay: biochemical IucA inhibition screen of LOPAC library by absorbance (AID 1346212); details: IucA enzyme assay, absorbance (OD) readout; stronger effect = lower value;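 tested at 8 µM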;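 also: 100% = no compound wells and 0% = no enzyme wells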
# [3] = test system: Hepatitis C virus NS3 helicase; assay: blockers of NS3h binding to ssDNA – biochemical, fluorescence polarization, LOPAC1280 library, primary screen (AID 687035; in the data active = inhibition above about 37%); details: Purified HCV NS3 helicase, Cy5-dT15 ssDNA binding fluorescence polarization; stronger effect = higher value; concentration not given here
# [4] = compounds altering Cy5-DNA-NS3h complex signal – biochemical, LOPAC1280, artefact control for HCV NS3 helicase inhibitor project (AID 687037); details: Cy5-DNA-NS3h complex fluorescence interference counterscreen
# [5] = viability loss with induced miR-34 in A549 – imaging, A549 dox-inducible miR-34, nuclei and caspase counts, primary screen (AID 1347080;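 active = compounds whose cell count with miR-34 switched on is under 0.7 times the count with it off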); details: A549 miR-34 inducible, Hoechst nuclei count, 48 h
# [6] = blockers of cellular phospholipid synthesis – cell-based, LOPAC library, screen 4, primary screen (AID 1347384); details: animal cells, phospholipid biosynthesis inhibition screen; at 10 µM
# [7] = galactose survival enhancers in mitochondrial complex I cybrids – cell-based, galactose medium, ATP luminescence, primary screen (AID 1645843;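 active = z-score of at least 1.8 in each of two replicates, scored against plate mean and spread of sample wells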;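 also: positive z means more ATP and so rescue of galactose-driven cybrid death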); details: complex I mutant cybrid cells, 72 h, stronger effect = higher value
# [8] = compounds altering viability of human ES cells (AID 493140); details: human embryonic stem cell survival screen; stronger effect = higher value;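 also: cells exposed to compounds for four days before counting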
# [9] = P. berghei load reduction in hepatocytes – cell-based, HepG2, luciferase luminescence, HepG2 viability, primary screen (AID 624349; in the data active = parasite load remaining mostly below about 12%, no sharp cut-off; inactive = mostly above about 10%;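 also: 100% = mean of DMSO negative control wells on the same plate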); details: P. berghei liver stage in HepG2, luciferase luminescence, concentration not given here; parasite load remaining: stronger effect = lower value; viability: measured here: HepG2 viability without parasites
# [10] = measured here: relative caspase fold change +Dox/-Dox
# [11] = measured here: total cells with miR-34 induction, stronger effect = lower value
# [12] = measured here: total cells without miR-34 induction
# [13] = stronger effect = lower value, cell number ratio, induced over uninduced
structure (smiles),measurement,setting,value
CCCN(CCC)[C@@H]1CCc2c(F)ccc(O)c2C1,period change,[1],-0.015 h (inactive)
same,remaining activity,[2],110% (inactive)
O=[N+]([O-])c1ccc(O[C@@H]2O[C@H](CO)[C@@H](O)[C@H](O)[C@H]2F)c([N+](=O)[O-])c1,period change,[1],-0.07 h (inactive)
same,remaining activity,[2],96.8% (inactive)
CC(C)[C@H]1CN[C@H](C(=O)O)[C@H]1CC(=O)O,inhibition,[3],1% (inactive)
same,fluorescence ratio (interference),[4],1 (inactive)
same,remaining activity,[2],93.8% (inactive)
same,fold change,[5]; stronger effect = lower value,0.952 (inactive)
same,fold change,[5]; [10],0.99
same,cell count,[5]; [11],9550
same,cell count,[5]; [12],10000
same,outcome,[6],inactive
same,z-score,[7],0.11 (inactive)
Cc1cc([C@@H]2CCCN2C)on1,inhibition,[3],-6% (inactive)
same,fluorescence ratio (interference),[4],1 (inactive)
same,remaining activity,[2],91.6% (inactive)
same,fold change,[5]; stronger effect = lower value,0.924 (inactive)
same,fold change,[5]; [10],1.47
same,cell count,[5]; [11],9420
same,cell count,[5]; [12],10200
same,outcome,[6],inactive
same,z-score,[7],0.41 (inactive)
O=C(OC1CCN(CCCl)CC1)C(c1ccccc1)c1ccccc1,period change,[1],-0.15 h (inactive)
same,remaining activity,[2],106% (inactive)
O=C(O)C1C2CCC(O2)C1C(=O)O (stereo unspecified),period change,[1],0.03 h (inactive)
same,survival,[8],66 (inactive)
same,remaining activity,[2],81.7% (inactive)
C=CCN1CC[C@]23c4c5ccc(O)c4O[C@@H]2/C(=N/N=C2\CC[C@@]4(O)C6Cc7ccc(O)c8c7[C@@]4(CCN6CC=C)[C@@H]2O8)CC[C@@]3(O)C1C5,period change,[1],0.015 h (inactive)
same,remaining activity,[2],108% (inactive)
CCCCCCC(C)(C)c1ccc([C@@H]2C[C@H](O)CC[C@H]2CCCO)c(O)c1,period change,[1],0.01 h (inactive)
same,inhibition,[3],-4% (inactive)
same,fluorescence ratio (interference),[4],1 (inactive)
same,remaining activity,[2],106% (inactive)
same,fold change,[5]; stronger effect = lower value,0.915 (inactive)
same,fold change,[5]; [10],0.979
same,cell count,[5]; [11],5170
same,cell count,[5]; [12],5640
O=[N+]([O-])/C=C/c1ccc2c(c1)OCO2,parasite load remaining,[9],42.5% (inactive)
same,viability,[9],65.7%
same,inhibition,[3],-1% (inactive)
same,fluorescence ratio (interference),[4],1 (inactive)
same,remaining activity,[2],107% (inactive)
same,fold change,[5]; stronger effect = lower value,1.45 (inactive)
same,fold change,[5]; [10],0.546
same,cell count,[5]; [11],2000
same,cell count,[5]; [12],1380
same,outcome,[6],inactive
same,z-score,[7],-0.995 (inactive)
N[C@@H](Cn1ccc(=O)[nH]c1=O)C(=O)O,period change,[1],0.095 h (inactive)
same,remaining activity,[2],122% (inactive)
c1ccc(C2(c3ccccc3)CC2C2=NCCN2)cc1 (stereo unspecified),inhibition,[3],-3% (inactive)
same,fluorescence ratio (interference),[4],0.9 (inactive)
same,remaining activity,[2],115% (inactive)
same,fold change,[5]; [13],1.07 (inactive)
same,fold change,[5]; [10],1.35
same,cell count,[5]; [11],11300
same,cell count,[5]; [12],10600
same,outcome,[6],inactive
same,z-score,[7],0.18 (inactive)
C[C@H]1OC[C@@H](C[N+](C)(C)C)O1,period change,[1],-0.07 h (inactive)
same,remaining activity,[2],81.5% (inactive)
CC(=O)OCC1=C(C(=O)[O-])N2C(=O)[C@@H](NC(=O)CCC[C@@H](N)C(=O)[O-])[C@H]2SC1.[Zn+2],period change,[1],-0.01 h (inactive)
same,inhibition,[3],0% (inactive)
same,fluorescence ratio (interference),[4],0.9 (inactive)
same,remaining activity,[2],102% (inactive)
same,fold change,[5]; stronger effect = lower value,1.04 (inactive)
same,fold change,[5]; [10],1.44
same,cell count,[5]; [11],10400
same,cell count,[5]; [12],10000
same,z-score,[7],-0.275 (inactive)
COc1ccc2c3c1O[C@H]1C(=O)CC[C@@]4(O)C(C2)N(CC2CC2)CCC314 (stereo partly specified),period change,[1],-0.115 h (inactive)
same,remaining activity,[2],120% (inactive)
CC(=O)[C@H]1CC[C@H]2[C@@H]3CC[C@H]4C[C@](C)(O)CC[C@]4(C)[C@H]3CC[C@]12C,inhibition,[3],-2% (inactive)
same,fluorescence ratio (interference),[4],1 (inactive)
same,remaining activity,[2],116% (inactive)
same,fold change,[5]; stronger effect = lower value,0.971 (inactive)
same,fold change,[5]; [10],1.33
same,cell count,[5]; [11],10300
same,cell count,[5]; [12],10600
same,outcome,[6],inactive
same,z-score,[7],-0.05 (inactive)
COC(=O)c1cc2c(cn1)[nH]c1ccccc12,period change,[1],0.035 h (inactive)
same,remaining activity,[2],104% (inactive)
COc1cc(C=C(C#N)C#N)cc(O)c1O,period change,[1],-0.12 h (inactive)
same,remaining activity,[2],117% (inactive)
O=P(O)(O)C(Cl)(Cl)P(=O)(O)O,period change,[1],-0.115 h (inactive)
same,inhibition,[3],-2% (inactive)
same,fluorescence ratio (interference),[4],1 (inactive)
same,remaining activity,[2],94.8% (inactive)
same,fold change,[5]; stronger effect = lower value,0.966 (inactive) and 0.892 (inactive)
same,fold change,[5]; [10],1.44 and 0.98
same,cell count,[5]; [11],9450 and 9630
same,cell count,[5]; [12],9790 and 10800
same,z-score,[7],1.8 (inactive) and 0.645 (inactive)
N[C@H](CCCCCP(=O)(O)O)C(=O)O,period change,[1],-0.025 h (inactive)
same,remaining activity,[2],114% (inactive)
CCN(CC)c1ncnc2c1ncn2[C@@H]1O[C@H](COP(=O)(O)OP(=O)(O)C(Br)(Br)P(=O)(O)O)[C@@H](O)[C@H]1O,period change,[1],0.205 h (inactive)
same,inhibition,[3],-1% (inactive)
same,fluorescence ratio (interference),[4],1 (inactive)
same,remaining activity,[2],110% (inactive)
same,fold change,[5]; stronger effect = lower value,1.01 (inactive)
same,fold change,[5]; [10],2.23
same,cell count,[5]; [11],10400
same,cell count,[5]; [12],10200
same,z-score,[7],0.37 (inactive)
Nc1ncnc2c1ncn2[C@@H]1O[C@H](COP(=O)(O)CP(=O)(O)OP(=O)(O)O)[C@H](O)C1O (stereo partly specified),period change,[1],0.01 h (inactive)
same,inhibition,[3],-1% (inactive)
same,fluorescence ratio (interference),[4],1 (inactive)
same,remaining activity,[2],111% (inactive)
same,fold change,[5]; stronger effect = lower value,1.06 (inactive)
same,fold change,[5]; [10],0.784
same,cell count,[5]; [11],11200
same,cell count,[5]; [12],10600
same,z-score,[7],2.36 (active)
CC1Cc2cc3c(cc2C(c2ccc(N)cc2)=NN1)OCO3 (stereo unspecified),period change,[1],0.09 h (inactive)
same,remaining activity,[2],102% (inactive)
C[N+]1(C)C2CC(OC(=O)[C@H](CO)c3ccccc3)CC1C1OC12 (stereo partly specified),period change,[1],-0.095 hour (inactive) and 0.155 hour (inactive)
same,inhibition,[3],-1% (inactive) and 0% (inactive)
same,fluorescence ratio (interference),[4],1 (inactive)
same,remaining activity,[2],96.4% (inactive)
same,fold change,[5]; stronger effect = lower value,0.984 (inactive) and 1.04 (inactive)
same,fold change,[5]; [10],0.938 and 1.11
same,cell count,[5]; [11],10100 and 9050
same,cell count,[5]; [12],10300 and 8720
same,z-score,[7],0.475 (inactive) and 0.45 (inactive)
CC(C)(O)[C@@H]1C2OC(=O)C1[C@]1(O)C[C@H]3O[C@]34C(=O)O[C@H]2[C@]14C (stereo partly specified) (tested in a mixture with another compound),remaining activity,[2],128% (inactive)
same,outcome,[6],inactive
CCc1c(C(=O)OC)ncc2[nH]c3cc(OC)c(OC)cc3c12,period change,[1],0.185 h (inactive)
same,remaining activity,[2],93% (inactive)
CN(N=O)c1cc(O)ccc1O,period change,[1],0.05 h (inactive)
same,inhibition,[3],-1% (inactive)
same,fluorescence ratio (interference),[4],1 (inactive)
same,remaining activity,[2],103% (inactive)
same,fold change,[5]; stronger effect = lower value,1.03 (inactive)
same,fold change,[5]; [10],1.21
same,cell count,[5]; [11],9960
same,cell count,[5]; [12],9640
same,z-score,[7],-1.04 (inactive)
C=CCN1CCc2cccc3c2[C@H]1Cc1ccc(O)c(O)c1-3,period change,[1],0.185 h (inactive)
same,inhibition,[3],-3% (inactive)
same,fluorescence ratio (interference),[4],1.1 (inactive)
same,remaining activity,[2],110% (inactive)
Clc1ccc(C(c2ccc(Cl)cc2)n2cc[n+](CC(OCc3ccc(Cl)cc3Cl)c3ccc(Cl)cc3Cl)c2)cc1 (stereo unspecified),period change,[1],-0.26 h (inactive)
same,inhibition,[3],-3% (inactive)
same,fluorescence ratio (interference),[4],0.9 (inactive)
same,remaining activity,[2],106% (inactive)
same,fold change,[5]; stronger effect = lower value,0.883 (inactive)
same,fold change,[5]; [10],1.87
same,cell count,[5]; [11],1420
same,cell count,[5]; [12],1610
same,z-score,[7],-1.52 (inactive)
CCCN(CCC)C(=O)Cc1c(-c2ccc(Cl)cc2)nc2c(Cl)cc(Cl)cn12,period change,[1],-0.05 h (inactive)
same,remaining activity,[2],120% (inactive)
NCC#Cc1ccccc1,period change,[1],0.045 h (inactive)
same,remaining activity,[2],96.6% (inactive)
CC12CCC3C(CCC4=C(O)C(=O)CCC43C)C1CCC2=O (stereo unspecified),period change,[1],-0.08 h (inactive)
same,inhibition,[3],-3% (inactive)
same,fluorescence ratio (interference),[4],1 (inactive)
same,remaining activity,[2],113% (inactive)
CCN(CC)C(=O)N[C@@H]1C[C@@H]2c3cccc4[nH]cc(c34)C[C@H]2N(C)C1,period change,[1],0.085 h (inactive)
same,remaining activity,[2],102% (inactive)
CCCN1CCC[C@@H](c2cccc(C#N)c2)C1,period change,[1],-0.025 h (inactive)
same,remaining activity,[2],122% (inactive)
C[C@H](Cc1ccc2c(c1)OC(C(=O)O)(C(=O)O)O2)NC[C@H](O)c1cccc(Cl)c1,period change,[1],0.1 h (inactive)
same,inhibition,[3],-3% (inactive)
same,fluorescence ratio (interference),[4],1 (inactive)
same,remaining activity,[2],117% (inactive)
same,fold change,[5]; [13],1.02 (inactive)
same,fold change,[5]; [10],1.78
same,cell count,[5]; [11],10500
same,cell count,[5]; [12],10300
same,z-score,[7],0.755 (inactive)
C[C@@H]1O[C@H](C[N+](C)(C)C)CS1,period change,[1],-0.11 h (inactive)
same,inhibition,[3],-1% (inactive)
same,fluorescence ratio (interference),[4],1 (inactive)
same,remaining activity,[2],81.1% (inactive)
